Screening data from PubChem BioAssay.
The list is not random: actives were taken first. Their share in the collection is about 11%.
HEK cytotox = cytotoxic compounds in HEK 293 cells; HEK 293 viability, ATP luminescence (CellTiter-Glo), 48-72 h; Potency, µM (top dose mostly 115 µM), for inactives: at the top dose activity change, negative = cytotoxicity, hits mostly inhibitors; 6.6% of 94,000 active; further: nearly all actives have a fitted effect of over 60% in size
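Cytotoxicity was scored by loss of ATP-coupled luminescence (CellTiter-Glo) in HEK 293 cells. Compound treatment ran 48 or 72 hr at 37 degree Celsius, 5% CO2, 95% humidity.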
NIH3T3 tox = cytotoxic compounds in NIH 3T3 cells. NIH 3T3 viability, CellTiter-Glo ATP luminescence, 48-72 h. Potency, µM (series often up to 96.7 µM), for the others: top-dose activity change, negative = cytotoxicity, hits mostly inhibitors. 4.3% of 94,000 active. AID 1345082; further: nearly all actives have a fitted effect of over 55% in size
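Cells were seeded at 400 per well, treated with pin-transferred compound, and kept 48 or 72 hr at 37 °C before CellTiter-Glo addition and luminescence imaging of cellular ATP.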
Luciferase inh = blocks purified firefly luciferase enzyme activity; AID 1347043; Potency, µM (doses to about 115 µM), actives largely listed as inhibitors; P08659; purified P. pyralis luciferase, luminescence, biochemical; 2.5% of 76,000 active; further: nearly all actives have a fitted effect of over 65% in size
Target sequence (P08659 whole entry, looked up): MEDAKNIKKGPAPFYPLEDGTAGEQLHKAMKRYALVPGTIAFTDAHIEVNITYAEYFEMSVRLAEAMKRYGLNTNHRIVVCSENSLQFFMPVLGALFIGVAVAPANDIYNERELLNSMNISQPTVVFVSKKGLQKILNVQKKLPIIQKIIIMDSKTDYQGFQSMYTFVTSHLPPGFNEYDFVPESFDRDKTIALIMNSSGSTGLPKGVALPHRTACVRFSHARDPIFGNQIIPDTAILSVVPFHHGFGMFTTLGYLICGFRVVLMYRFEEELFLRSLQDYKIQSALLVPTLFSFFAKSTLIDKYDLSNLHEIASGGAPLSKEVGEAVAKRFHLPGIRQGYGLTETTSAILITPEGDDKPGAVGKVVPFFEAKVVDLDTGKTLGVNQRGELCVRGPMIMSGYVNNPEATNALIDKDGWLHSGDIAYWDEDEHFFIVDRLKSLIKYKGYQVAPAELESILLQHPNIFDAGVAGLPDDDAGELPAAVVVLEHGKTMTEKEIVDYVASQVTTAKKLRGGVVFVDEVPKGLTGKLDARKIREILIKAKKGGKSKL
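FLuc 10nM, D-luciferin 10uM, ATP 10uM, Mg acetate 10mM, Tris acetate pH 7.5, Tween/BSA; cpd qHTS; enzyme added last; CCD luminescence.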
hNpr1 antagonist = blocks ANP-stimulated signaling of human Npr1 receptor; AID 1347048; Potency, µM (doses to about 46.3 µM), inactives show at the top dose activity change, negative = inhibition, actives largely listed as inhibitors; 1.6% of 76,000 active; HEK293 hNpr1 GloSensor cGMP, ANP-stimulated luminescence; calls by dose curve; further: nearly all actives have a fitted effect of over 60% in size
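Compound pre-incubated 30 min at room temperature on GloSensor-loaded HEK293 cells stably carrying hNpr1 and the pGS-40F cGMP biosensor. Stimulation uses hNppA at 0.1 nM final; luminescence is taken at baseline and 20 min post-agonist.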
* hit, by the source's call; [ ] = dose if it differs, or a comment. Unless noted, the call rests on the fitted dose curve; in most records, active means well fitted curve in the direction sought with a large enough effect; inconclusive means small, poorly fitted or top-dose-only effect, or another doubt; inactive means no such curve, though single readings can be large; an effect the other way counts as inactive or inconclusive. On the % scale 0 is the no-effect control and ±100 the full control effect; potency means the concentration at half of the fitted maximal effect.

For CCOC(=O)[C@@H]1CN(C(=O)NCc2ccccc2)[C@H]2c3ccccc3O[C@@H]12 the results were HEK cytotox -24% and NIH3T3 tox inconclusive.
`CCCCN(Cc1ccccc1)Cc1nc(-c2ccc(C(=O)OC)cc2)no1` gave HEK cytotox -11%, NIH3T3 tox -11%, Luciferase inh 8.9µM* and hNpr1 antagonist -8%.
For Cc1ccc(N2Cc3c(NCCc4ccc(F)cc4)ncnc3N(C)CC2=O)cc1 the results were HEK cytotox inconclusive, NIH3T3 tox 35µM*, Luciferase inh inactive and hNpr1 antagonist 0%.
`Cc1cc2nc3n(c(=O)c2n1CC(=O)Nc1ccc(Cl)cc1F)CCCC3` gave HEK cytotox inconclusive, NIH3T3 tox inconclusive, Luciferase inh inactive and hNpr1 antagonist 0%.
Cc1cc(F)ccc1OC1CN(Cc2ccccc2)C1 was read as HEK cytotox inconclusive, NIH3T3 tox 89µM*, Luciferase inh inactive and hNpr1 antagonist 0%[70.6 µM].
Cc1ccc(-c2c(C(=O)NC3CCCCC3)nc3sccn23)cc1 was read as HEK cytotox inconclusive and NIH3T3 tox -22%[138 µM].
For O=C(NC1CCCC1)C1CCCCN1Cc1ccc(-c2cccs2)cc1 (centres undefined) the results were HEK cytotox 32µM* and NIH3T3 tox 40µM*.
CNC(C)c1ccc(Oc2ccccc2)cc1 (centres undefined) was read as HEK cytotox 100µM* and NIH3T3 tox 79µM*.
CC1=C[C@@H](CN2CCN(c3cnccn3)CC2)[C@H](C(C)C)C[C@H]1Cc1nnc(-c2ccccc2)o1 was read as HEK cytotox 25µM*, NIH3T3 tox inconclusive, Luciferase inh inactive and hNpr1 antagonist -30%.
Screening O=C(c1ccc2c(c1)OCO2)N1CCc2nc(C3CC3)nc(-c3ccc(Cl)cc3)c2CC1 returned HEK cytotox 28µM*, NIH3T3 tox inconclusive, Luciferase inh inactive and hNpr1 antagonist -12%.
`CN1c2cc(C(=O)Nc3cccc(F)c3)ccc2C(=O)N2CCCCC21` (centres undefined) gave HEK cytotox inconclusive, NIH3T3 tox -22%, Luciferase inh 25µM* and hNpr1 antagonist -23%.
For COc1ccccc1C(=O)NC1CCCN(Cc2ccc(-c3cncnc3)cc2)C1 (centres undefined) the results were HEK cytotox inconclusive and NIH3T3 tox -26%.
COc1cccc(CN2CCC(C(=O)Nc3ccccc3-c3cccc(OC)c3)CC2)c1 was read as HEK cytotox 22µM*, NIH3T3 tox inconclusive, Luciferase inh inactive and hNpr1 antagonist inconclusive.
`CNC(=O)c1cc(-c2ccc([S+](C)(=O)[O-])cc2)cc2c1OCCN2Cc1cccnc1` gave HEK cytotox -23%[172 µM], NIH3T3 tox 8.9µM*, Luciferase inh inactive and hNpr1 antagonist -4%[70.6 µM].
CC(C)c1ccc(S(=O)(=O)N2CCCC2Cc2noc(Cc3ccccc3)n2)cc1 (centres undefined) was read as HEK cytotox 25µM* and NIH3T3 tox inconclusive.
CN(C)CCCNC(=O)C1CCCN(S(=O)(=O)c2ccccc2)CCC(=O)NCC1 (centres undefined) was read as HEK cytotox -2%, NIH3T3 tox -7%, Luciferase inh inactive and hNpr1 antagonist 1%.
For CC(C)c1ccc(CC(=O)N2CCCc3ncc(C(=O)Nc4ccn(C)n4)cc32)cc1 the results were HEK cytotox 89µM*, NIH3T3 tox inconclusive, Luciferase inh inactive and hNpr1 antagonist -2%[70.6 µM].
For O=C(c1ccccc1)N1CCn2c(nn(-c3cccc(Cl)c3)c2=O)C1 the results were HEK cytotox -22% and NIH3T3 tox -18%.
`COCCN1C(=O)c2ccccc2C(C(=O)Nc2nnc(C3CC3)s2)C12CCCCC2` (centres undefined) gave HEK cytotox 7%, NIH3T3 tox inactive, Luciferase inh inactive and hNpr1 antagonist 8%.
`Oc1ccc(-c2nc(C3CC3)nc3c2CCN(Cc2ccncc2)CC3)cc1` gave HEK cytotox inactive and NIH3T3 tox -10%.
For CC1(C(=O)Nc2ccncc2)CCCc2cnc(Nc3ccccc3)nc21 (centres undefined) the results were HEK cytotox inconclusive, NIH3T3 tox inconclusive, Luciferase inh inactive and hNpr1 antagonist -17%[70.6 µM].
For O=C(c1cnn2ccccc12)N1CCC(Cc2cccc(CO)c2)C1 (centres undefined) the results were HEK cytotox inconclusive, NIH3T3 tox inconclusive, Luciferase inh inconclusive and hNpr1 antagonist 7.1µM*.
Screening CN1CCN(CCNC(=O)c2ccc(-c3ccc(N4CCCCCC4)nc3)cc2)CC1 returned HEK cytotox 25µM*, NIH3T3 tox 14µM*, Luciferase inh inactive and hNpr1 antagonist -17%.
`COc1ccc(-c2nnc(C[C@@H]3C[C@@H](C(C)C)[C@H](CN4CCN(C)CC4)C=C3C)o2)cc1` gave HEK cytotox 32µM*, NIH3T3 tox 40µM*, Luciferase inh inactive and hNpr1 antagonist -2%.
CN1CCC(N2CCN(C(=O)c3cc4cn(C5CC5)cc4s3)CC2)CC1 was read as HEK cytotox inactive, NIH3T3 tox inactive, Luciferase inh inactive and hNpr1 antagonist -8%.
Screening Cc1ccccc1CCN1CCCC(CN(C)C(=O)c2cc3ccccc3[nH]2)C1 (centres undefined) returned HEK cytotox 22µM*, NIH3T3 tox inconclusive, Luciferase inh inactive and hNpr1 antagonist inconclusive.
N#Cc1ccccc1Nc1ccnc(N2CC3CCC(C2)N3CC(F)(F)F)n1 was read as HEK cytotox inconclusive and NIH3T3 tox -24%.
For O=C(NCc1ccccc1Cl)C1CCN(C(=O)c2ccc(-c3cccs3)cc2)CC1 the results were HEK cytotox inconclusive and NIH3T3 tox 40µM*.
O=C(NCc1ccccc1)N1CC(Oc2ccc(-c3nc(-c4ccccc4)no3)cc2)C1 was read as HEK cytotox inconclusive, NIH3T3 tox -2%, Luciferase inh 2.5µM* and hNpr1 antagonist inconclusive.
For CN1CCCC[C@]2(C[C@H](C(=O)O)[C@H](c3ccco3)N2C(=O)c2ccco2)C1=O the results were HEK cytotox 0% and NIH3T3 tox inconclusive.
For COc1ccc2ccccc2c1CN1CCC2(CC1)[C@H](O)C[C@@H]2OCCN the results were HEK cytotox inconclusive, NIH3T3 tox inconclusive, Luciferase inh inactive and hNpr1 antagonist 0%.
`COc1ccccc1-c1ccc(CN2CCCCC2C(=O)N2CCN(Cc3ccccc3)CC2)cc1` (centres undefined) gave HEK cytotox 32µM* and NIH3T3 tox inconclusive.
